Data published in PubChem BioAssay (EPA / NIEHS).
Calls of active or inactive are those of the source. How the source made its calls: active means hit-call score of the fitted dose curve at least 0.9, where 1 is the maximum; inactive means score below 0.9.

Key:
[1] = CCTE_Padilla_ZF_Score.Swim_bladder: CCTE's 144 Hour Post-fertilization zebrafish Assay Score for Swim Bladder Malformation, Padilla Lab (AID 2284408)
Procedure, shortened: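 Swim bladder inflation scored at 6 dpf by two blinded observers under a stereo microscope. Exposure ran from 6–8 hpf in sealed wells of 10% Hanks' at 26C, with rinsing at 5 dpf; DMSO served as baseline.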

[2] = CCTE_Padilla_ZF_Score.Position: CCTE's 144 Hour Post-fertilization zebrafish Assay Score for Position, Padilla Lab (AID 2284409)
Procedure, shortened: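 Wild-type zebrafish embryos (with chorions) exposed singly from 6–8 hpf in sealed wells of Hanks' solution at 26C, rinsed at 5 dpf. At 6 dpf, blinded assessors scored abnormal water-column position by brightfield stereomicroscopy, relative to DMSO.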

[3] = CCTE_Padilla_ZF_Score.Living: CCTE's 144 Hour Post-fertilization zebrafish Assay Score for Viability, Padilla Lab (AID 2284410);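 further: larval death at 6 dpf judged by absent heartbeat or coagulation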
Procedure, shortened: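 Mortality at 6 dpf, judged as absent heartbeat or coagulation by two blinded observers, after sealed static exposure beginning at 6–8 hpf at 26C. Larvae were rinsed free of chemical at 5 dpf, and activity was fitted relative to DMSO.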

[4] = CCTE_Padilla_ZF_Score.General: CCTE's 144 Hour Post-fertilization zebrafish Assay Score for General Malformation, Padilla Lab (AID 2284411)
Procedure, shortened: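 Malformation, death and hatching were scored at 6 dpf by two blinded observers under a stereo microscope. Embryos were dosed singly from 6-8 hpf in sealed plates of 10% Hanks' at 26C and rinsed on 5 dpf; DMSO baseline.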

[5] = CCTE_Padilla_ZF_Score.Tail: CCTE's 144 Hour Post-fertilization zebrafish Assay Score for Tail Malformation, Padilla Lab (AID 2284414)
Procedure, shortened: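 Tail malformations were scored at 6 dpf by two blinded assessors under a stereo microscope. Chorionated embryos had been exposed from 6-8 hpf in sealed wells of 10% Hanks' at 26 C, then rinsed free of chemical at 5 dpf.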

[6] = CCTE_Padilla_ZF_Score.Blood_pooling: CCTE's 144 Hour Post-fertilization zebrafish Assay Score for Blood Pooling, Padilla Lab (AID 2284415)
Procedure, shortened: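 Blood pooling was scored at 6 dpf under a stereo microscope by two blinded assessors, fitted upward against DMSO. Single embryos were dosed at 6–8 hpf in 10% Hanks', kept sealed at 26C (14:10 h cycle) and rinsed at 5 dpf.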

[7] = CCTE_Padilla_ZF_Score.Any: CCTE's 144 Hour Post-fertilization zebrafish Assay Score for Any Mortality or Malformation, Padilla Lab (AID 2284416)
Procedure, shortened: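 Wild-type zebrafish embryos with chorions, one per well in 10% Hanks' from 6–8 hpf, dosed in sealed plates at 26 C, 14:10 h light:dark; rinsed at 5 dpf; blinded scoring at 6 dpf for death or malformation, versus DMSO.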

CCOC(F)(F)C(F)(F)C(F)(F)C(F)(F)F
outcome [1]: inactive | outcome [2]: inactive | outcome [3]: inactive | outcome [4]: inactive | outcome [5]: inactive | outcome [6]: inactive | outcome [7]: inactive

CCCCCCCCCCCCCCCC[N+](C)(C)CC
outcome [4]: inactive

C#CC1(O)CC[C@H]2[C@@H]3CCC4=CCCC[C@@H]4[C@H]3CC[C@@]21C (some centres not stated)
AC50 [4]: 2.31 µM (active)

CCCCCCCCCCc1ccccc1
outcome [4]: inactive

C=CCOCC(O)CCl (configuration not stated)
outcome [4]: inactive

O=Nc1ccc(O)cc1
outcome [4]: inactive

CCCCCCCCc1ccc(Nc2ccc(CCCCCCCC)cc2)cc1
outcome [4]: inactive

c1ccc2c(c1)ccc1cc3c(ccc4ccccc43)cc12
outcome [4]: inactive

CCCCC(CC)COC(=O)c1ccccc1O (configuration not stated)
outcome [4]: inactive

S=C(NC1CCCCC1)NC1CCCCC1
AC50 [4]: 25.5 µM (active)

COCc1c(C(C)C)nc(C(C)C)c(/C=C/[C@@H](O)C[C@@H](O)CC(=O)O)c1-c1ccc(F)cc1
outcome [4]: inactive

CC=CC(F)(F)C(F)(F)C(F)(F)F
outcome [1]: inactive | outcome [2]: inactive | outcome [3]: inactive | outcome [4]: inactive | outcome [5]: inactive | outcome [6]: inactive | outcome [7]: inactive

FC(F)=C(F)OC(F)(F)C(F)(F)C(F)(F)F
outcome [1]: inactive | outcome [2]: inactive | outcome [3]: inactive | outcome [4]: inactive | outcome [5]: inactive | outcome [6]: inactive | outcome [7]: inactive

CCCCC/C=C\C/C=C\CCCCCCCC(=O)OC
outcome [4]: inactive
